The record followed here is PubChem BioAssay AID602393 (Broad Institute, 2012).

The campaign covered roughly 350,000 compounds. About 7,000 (2%) were called active. Cut-off read from the data, not from the text of the source: active = activation above about 40%; inconclusive = no clear call, values can overlap the other calls; inactive = below that. The full list was thinned out, with actives kept by preference.

The assay can be described thus: raisers of Bmi1 knock-in reporter signal – mouse ES cells, Bmi1 luciferase knock-in, single point, esBAF inhibitor project, primary screen (AID 602393).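 Note: 0% = median of the plate's neutral control wells and 100% = double that signal; a rise in the Bmi1 reporter signal indicates esBAF inhibition.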 The settings on record: 24 h, at 12.5 µM, stronger effect = higher value, 100% = twice the neutral-well signal.
As for `CS(=O)(=O)N1CCc2cc(C(=O)Nc3ccccc3Br)ccc21`, the reporter increase is 34.7% (inactive).

For the molecule `Cc1ccccc1CSc1nnc(-c2cccnc2)n1N`, the reporter increase was 17.5% (inactive). The figure for `Cn1cnc(S(=O)(=O)N2C[C@@H](O)COC[C@@H]3O[C@H](CC(=O)NCc4ccc(F)cc4)CC[C@H]32)c1` is -4.57% (inactive); for `C[C@H]1CN([C@@H](C)CO)C(=O)c2cc(Br)cnc2O[C@H]1CN(C)Cc1cccc(F)c1` it is -3.97% (inactive); for `COc1cccc(C(=O)Nc2cccnc2)c1OC` it is 0.381% (inactive). As for `O=C1C(Cc2ccc(O)cc2)NC(=S)N1Cc1ccccc1` (configuration not stated), the reporter increase is -6.04% (inactive). Take `CN(C(=O)CSc1nnnn1-c1ccccc1)C1CCCCC1`: the reporter increase is 22.5% (inactive). In the case of `Cc1ccc(N2C(=O)SC(N(CC(=O)O)c3ccc(C)cc3)C2=O)cc1` (configuration not stated), the reporter increase was -3.76% (inactive). Next, `C=CCc1c(C)nc2cc(-c3ccccc3)[nH]n2c1=O`: 34.3% (inactive); `COCCCNC(=O)c1cccc2c(-c3ccc(O)c(OC)c3)coc12`: 12.3% (inactive); `COc1ccc(CNC(=O)c2ccc(Br)s2)cc1OC`: -1.1% (inactive). Regarding `O=C(NC1CCCCC1)[C@@H]1[C@@H](CO)[C@@H]2Cn3c(cccc3=O)[C@@H]2N1C(=O)CC1CC1`, the reporter increase was 0.341% (inactive).

In the case of `CNC[C@H]1OCCCC[C@@H](C)Oc2ccc(NC(=O)Cc3ccccc3)cc2C(=O)N([C@H](C)CO)C[C@@H]1C`, the reporter increase was -1.06% (inactive).

With `O=C(c1ccccc1)N1CCN(c2cc(-c3ccccc3)nc3cc(-c4cccc(Cl)c4)nn23)CC1`, the reporter increase is -1.84% (inactive). The figure for `O=C(CN1CCCCCC1)Nc1ccc(Br)cc1Br` is 56.9% (active). Regarding `CC(c1ccccn1)N(C)C(=O)c1ccc2nc(Cc3cccc(Cl)c3)oc2c1` (configuration not stated), the reporter increase is 73.4% (active). With `O=C1N=C(N2CCOCC2)S/C1=C\C=C/c1ccccc1`, the reporter increase is 55.8% (active). Next, `Cc1noc(C)c1S(=O)(=O)Nc1ccc2c(c1)C(=O)N([C@H](C)CO)C[C@@H](C)[C@@H](CN(C)C(=O)C1CCCCC1)OCCCC[C@@H](C)O2`: 5.24% (inactive). With `COCC(=O)N1C[C@H](C)[C@@H](OC)CN(C)C(=O)c2cc(NC(=O)c3ccc(OC)cc3)ccc2OC[C@H]1C`, the reporter increase is -1.57% (inactive). Take `O=C(c1ccco1)N1CCN(C(=O)c2ccc(COc3ccc(F)cc3)o2)CC1`: the reporter increase is -8.59% (inactive). As for `CCCNC(=O)N(C)C[C@H]1Oc2ncc(-c3ccc(F)cc3)cc2C(=O)N([C@H](C)CO)C[C@H]1C`, the reporter increase is 1.97% (inactive).

`O=C(NCC(=O)N1CCN(c2ccccc2F)CC1)c1cccs1`: the reporter increase is 28.1% (inactive). Next, `CC(C)(C)NC(=O)c1cc(NC(=O)c2ccco2)cc(NC(=O)c2ccco2)c1`: -7.07% (inactive). The figure for `C[C@H]1CN([C@@H](C)CO)C(=O)c2cc(N(C)C)ccc2O[C@@H]1CN(C)C(=O)Nc1ccc2c(c1)OCO2` is 0.253% (inactive). As for `CCc1nnc(NC(=O)c2cc(S(=O)(=O)N3CCCCC3)ccc2C)s1`, the reporter increase is 8.45% (inactive). Next, `COc1ccccc1-c1c(C)nn2c(C)c(C(C)=O)cnc12`: -4.24% (inactive).

`O=S(=O)(Nc1ccc2nc(-c3ccco3)[nH]c2c1)c1ccccc1`: the reporter increase is 60.3% (active). Regarding `CN(C)c1ccc(CSc2ccccc2)cc1`, the reporter increase was 75.8% (active). The figure for `O=C(C[C@@H]1CC[C@H]2[C@@H](COC[C@@H](O)CN2S(=O)(=O)c2cccc(F)c2)O1)NCCCN1CCOCC1` is 2.86% (inactive); for `Cc1ccccc1CC1(CO)CCCN(C(=O)c2cc(-c3ccccc3)no2)C1` (configuration not stated) it is -3.48% (inactive); for `CC(C)NC(=O)Nc1ccc2c(c1)C(=O)N([C@@H](C)CO)C[C@@H](C)[C@@H](CN(C)S(=O)(=O)c1ccc(F)cc1)OCCCC[C@H](C)O2` it is -2.87% (inactive). `COC(=O)CCC(=O)N1CCCC(CO)(Cc2ccccc2)C1` (configuration not stated): the reporter increase is 88.3% (active).

Take `C(=N\Nc1ccc2ccccc2n1)/c1ccc2c(c1)OCO2`: the reporter increase was -72.8% (inactive). Regarding `C[C@H](NC(=O)C[C@@H]1CC[C@@H]2[C@H](COC[C@@H](O)CN2C(=O)Nc2cc(Cl)cc(Cl)c2)O1)c1ccccc1`, the reporter increase is -3.61% (inactive). For the molecule `CC1CCCC(C)N1C(=O)CN1CCN(c2nc(-c3ccc(F)cc3)cs2)CC1` (configuration not stated), the reporter increase was 7.37% (inactive). Turning to `CCOC(=O)C1(Cc2ccccc2C)CCCN(C(=O)c2ccc(COC)o2)C1` (configuration not stated), the reporter increase is 52.7% (active). As for `CCC(=O)N1[C@@H]2c3ccc(-c4ccc(F)cc4)c(=O)n3C[C@H]1[C@H](CO)[C@H]2C(=O)N(C)C`, the reporter increase was -3.81% (inactive). The figure for `Cc1ccoc1C(=O)Nc1cccc(Oc2ccccc2)c1` is 69.9% (active); for `COc1ccc(C2CC(c3ccc([N+](=O)[O-])cc3)=NN2C(C)=O)cc1` (configuration not stated) it is 71.3% (active); for `CCNC(=O)C[C@@H]1CC[C@H]2[C@@H](COc3ccc(NC(=O)c4ccccc4Cl)cc3C(=O)N2C)O1` it is 2.25% (inactive).

As for `CCOC(=O)c1cc2n(c1C)-c1ccccc1C2=O`, the reporter increase was 47.8% (active).

Turning to `CCCN1[C@H](C(=O)NCC)[C@@H](CO)[C@@H]2Cn3c(ccc(C4=CCCC4)c3=O)[C@@H]21`, the reporter increase is -2.59% (inactive). The figure for `C/C=C/c1ccc([C@H]2[C@@H](CO)N(C(C)=O)[C@H]2CN(C)S(C)(=O)=O)cc1` is -4.53% (inactive); for `O=C(c1cc2c(s1)CCC2)N1CCN(c2ccccc2)CC1` it is 6.19% (inactive). Next, `O=C(Nc1ccc(C(=O)NCc2ccccc2Cl)cc1)C1=CSCCO1`: 44% (active); `C[C@H](O)C#Cc1cnc2c(c1)C(=O)N([C@@H](C)CO)C[C@H](C)[C@H](CN(C)C(=O)c1ccccc1)O2`: -2.39% (inactive); `O=C1N=C(N2CCOCC2)CS1`: 0.767% (inactive). Consider `COc1ccc(/C=C2/C(=O)N(c3ccccc3)N=C2C)c(OC)c1`, for which the reporter increase was -1.3% (inactive).

Regarding `CC(C)(C)C1CCc2c(sc3nc(SCC(N)=O)nc(N)c23)C1` (configuration not stated), the reporter increase was -0.656% (inactive).

Consider `CO[C@@H]1CN(C)C(=O)c2cc(NC(=O)C3CCC3)ccc2OC[C@H](C)N(C(=O)CN(C)C)C[C@@H]1C`, for which the reporter increase is -3.99% (inactive). As to `O=C(c1cc(COc2ccc(F)cc2F)on1)N1CCOCC1`, the reporter increase was 61.9% (active). Next, `C[C@@H]1CN([C@H](C)CO)C(=O)c2cc(NC(=O)Cn3cnnn3)ccc2O[C@@H]1CN(C)CC1CC1`: -4.62% (inactive). For the molecule `COC(=O)c1cc(OC)c(OC)cc1NC(=O)CSc1ccc(C)cc1`, the reporter increase was -15.9% (inactive). On to `CCc1nc(N2CCN(C(C)=O)CC2)c2c3c(sc2n1)CCCC3`, for which the reporter increase is -4.58% (inactive). In the case of `CC(=O)Nc1cccc(-c2csc(Nc3cccc(C)n3)n2)c1`, the reporter increase was 51.5% (active). With `O=C(CNC(=O)c1cc2c(s1)CCC2)Nc1ccccc1Br`, the reporter increase was 30.7% (inactive). Next, `CCCC#Cc1ccc([C@H]2[C@@H](CO)N3CCCCN(S(=O)(=O)Cc4ccccc4)C[C@H]23)cc1`: -7.51% (inactive); `Cc1ccc(S(=O)(=O)N[C@@H]2CC[C@H](CCn3cc(C4(O)CCCC4)nn3)O[C@H]2CO)cc1`: 1.86% (inactive); `O=C(Nc1ccccc1)c1ccccc1Br`: 22.5% (inactive). With `COc1cccc(-c2cnc3c(c2)C(=O)N([C@H](C)CO)C[C@H](C)[C@H](CN(C)C(=O)NC(C)C)O3)c1`, the reporter increase was -3.06% (inactive). In the case of `N#C[C@H]1[C@@H](c2ccc(C3=CCCCC3)cc2)[C@@H](CO)N1C(=O)NC1CCCCC1`, the reporter increase was 7.57% (inactive). Regarding `CC(C)CC#Cc1cnc2c(c1)C(=O)N([C@@H](C)CO)C[C@@H](C)[C@@H](CN(C)S(=O)(=O)c1cccs1)O2`, the reporter increase was -1.12% (inactive). Turning to `C[C@H](CO)N1C[C@H](C)[C@@H](CN(C)Cc2ccccn2)Oc2ncc(-c3cccc(F)c3)cc2C1=O`, the reporter increase is 0.648% (inactive).

With `O=C(NCc1ccccn1)c1cc(-c2ccccc2Cl)on1`, the reporter increase is 54.4% (active). Consider `O=C(C[C@@H]1C[C@@H]2c3cc(NS(=O)(=O)c4ccc(F)cc4)ccc3O[C@@H]2[C@@H](CO)O1)NCc1ccncc1`, for which the reporter increase is -5.57% (inactive). For `CC(OC(=O)c1c(F)cccc1F)C(=O)NCCC1=CCCCC1` (configuration not stated), the reporter increase was -1.99% (inactive). The figure for `Cc1cccc(NC(=S)NC(=O)c2ccc(Br)o2)c1` is 52.3% (active); for `CN(C)C(=O)C[C@@H]1CC[C@@H](NS(=O)(=O)c2ccccc2)[C@H](CO)O1` it is -9.26% (inactive); for `O=c1c2c(nc3n1CCCCC3)sc1c(O)cccc12` it is -22.9% (inactive).

For `C[C@H]1CN([C@@H](C)CO)C(=O)c2cc(C3=CCCCC3)cnc2O[C@H]1CN(C)Cc1ccncc1`, the reporter increase is -11.9% (inactive). Regarding `CCCNC(=O)N[C@H]1C=C[C@@H](CC(=O)NC2CCCCC2)O[C@H]1CO`, the reporter increase was 0.216% (inactive). Next, `C[C@@H]1CN([C@@H](C)CO)C(=O)CCCn2cc(nn2)CO[C@@H]1CN(C)Cc1ccccc1C(=O)O`: -3.04% (inactive); `COc1cccc(CNc2nc3nc4c(c(=O)n3[nH]2)CCC4)c1`: -1.38% (inactive).

As for `COc1cc2ccccc2cc1C(=O)Nc1ccncc1`, the reporter increase was 60% (active). Next, `O=C(CCc1ccccc1)NNC(=O)COc1ccc(Cl)cc1`: -7.85% (inactive); `CCOC(=O)c1ccccc1CN1C(=O)c2ccccc2S1(=O)=O`: 0.163% (inactive). Next, `O=C(CNC(=O)c1ccc2ccccc2c1)Nc1ncccc1O`: 51.4% (active); `C[C@@H]1CN([C@@H](C)CO)C(=O)c2cc(NC(=O)Nc3cccc4ccccc34)ccc2O[C@@H](C)CCCCO[C@@H]1CN(C)S(=O)(=O)c1ccc(Cl)cc1`: 2.17% (inactive); `CCn1c(Cc2cccs2)nnc1SCC(=O)c1ccc(C)cc1`: 25.1% (inactive).

Take `C[C@@H]1CCCCO[C@H](CN(C)C(=O)Cc2ccccc2)[C@@H](C)CN([C@@H](C)CO)C(=O)c2cc(NC(=O)c3ccccc3)ccc2O1`: the reporter increase is -0.116% (inactive). As to `O=C(Nc1ccc2ccccc2c1[N+](=O)[O-])c1ccccc1`, the reporter increase is 114% (active). The figure for `COc1cccc(NC(=O)C[C@@H]2CC[C@@H]3[C@H](COc4ccc(NC(=O)C5CCOCC5)cc4C(=O)N3C)O2)c1` is 1.18% (inactive).
